# PMP22 txn prim: modulates PMP22 transcription in S16 Schwann cells | 43,000 tested, 2% active | S16 Pmp22-F2sN Schwann cells, FLuc/NLuc coincidence luminescence, 24 h | Potency, µM (doses to about 57.5 µM), inactives show at the highest dose activity change, negative = inhibition, actives largely listed as inhibitors; active = clear falling dose curves in both reporters; inconclusive = both reporters move, but less clearly or upward; inactive = either reporter flat; the % is the NLuc reporter signal; note: potency is the fitted concentration of half-maximal effect; % is set by controls: 0 for no effect and ±100 for the full control effect
#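 Luminescent read-out of sequential FLuc and NLuc signals from a reporter embedded in the Pmp22 3' UTR of S16 Schwann cells, taken after 24 h compound exposure at 37C; compounds reducing both signals score as inhibitors of expression.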
# pS6 MEF inh: mTORC1 pathway inhibition measured by phospho-rpS6 | Tsc2-/- p53-/- MEF, phospho-rpS6 immunofluorescence/PI, 24 h | Potency, µM (titrated, usually from 38.3 µM), without a hit: at the highest dose activity change, negative = inhibition, usual class: inhibitors | 44,000 tested, 0.78% active;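 note: potency is the fitted concentration of half-maximal effect; plate controls were DMSO for no effect and rapamycin for full effect; nearly all actives have a fitted effect of over 50% in size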
#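 Compounds act on Tsc2-/-, p53-/- fibroblasts carrying an empty vector for 24 h before fixation and dual staining for phospho-S6 and DNA (propidium iodide). Values are percentages of cells above a rapamycin-defined pS6/PI threshold.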
# OvCa metastasis: blocks SKOV3ip1 adhesion and invasion in omental model; 46,000 tested, 0.1% active; SKOV3ip1-GFP adhesion/invasion on 3D omental model, fluorescence; Potency, µM (top dose mostly 45.8 µM), for the others: top-dose activity change, negative = inhibition, hits mostly inhibitors;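 note: potency is the fitted concentration of half-maximal effect; plate controls were DMSO wells for no effect and tomatine positive control wells for full effect; nearly all actives have a fitted effect of over 65% in size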
#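 Primary human omental fibroblast/mesothelial 3D culture pre-formed 48 h. SKOV3ip1-GFP cells added with compounds (0.36-46 umol/L), incubated 2 h RT/16 h 37 C, fixed; GFP cells quantified at 488/509 nm.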
# S16 F2sN tox: toxic to S16 Pmp22-F2sN Schwann cells; 43,000 tested, 0.48% active; Potency, µM (highest dose often 57.5 µM), inactives show at the top dose activity change, negative = cytotoxicity, usual class: cytotoxic; AID 1508642; S16 Pmp22-F2sN Schwann cells viability, CellTiter-Glo, 24 h; note: potency is the fitted concentration of half-maximal effect; % is set by controls: 0 for no effect and ±100 for the full control effect; nearly all actives have a fitted effect of over 65% in size
#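 S16 Pmp22-F2sN Schwann cells (500-1,000/well) in phenol-red-free DMEM with 10% FBS received 23 nL compound by pin tool for 24 h at 37 °C. Viability was then read as CellTiter-Glo luminescence after 15 min at room temperature.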
# HTT-AS promoter: activates huntingtin-antisense promoter activity; HEK293 HTT-AS promoter firefly luciferase reporter, 24 h; response scale: percent change from vehicle, -100% = no light; Potency, µM (highest dose often 57.5 µM), without a hit: top-dose activity change, positive = activation, actives largely listed as activators; 48,000 tested, 0.24% active; AID 1508624; note: potency is the fitted concentration of half-maximal effect; nearly all actives have a fitted effect of over 55% in size
#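 HEK293 cells carrying firefly luciferase reporters were seeded at 2,500 per well in Opti-MEM and cultured for 24 h. They were then treated with compounds at up to 57.5 uM final for 24 h at 37 degrees C before Dual-Glo luminescence readout.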
# HTT prom inh: HTT promoter inhibition. Potency, µM (top dose mostly 57.5 µM), for inactives: at the highest dose activity change, negative = inhibition, hits mostly inhibitors. HEK293 HTT promoter firefly luciferase reporter, 24 h. 48,000 tested, 0.93% active; note: potency is the fitted concentration of half-maximal effect; nearly all actives have a fitted effect of over 50% in size
#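 Luminescence was read after Dual-Glo reagent and a 10 min room-temperature incubation. Values were normalized to vehicle (0% activity) and zero RLU (-100% activity). Reporter HEK293 cells had been exposed to compounds (up to 57.5 uM final) for 24 h.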
# NLuc sat counter: inhibits NanoLuc at saturating substrate, PMP22 counter-screen | AID 1508638 | Potency, µM (top dose mostly 57.5 µM), for inactives: at the top dose activity change, negative = inhibition, most hits filed as inhibitors | 690 tested, 4% active | Secreted NLuc enzyme (filtered S16 cell medium), Nano-Glo luminescence | shares compounds with PMP22 txn prim; note: potency is the fitted concentration of half-maximal effect; % is set by controls: 0 for no effect and ±100 for the full control effect
# NLuc Km counter: inhibits NanoLuc under Km conditions, PMP22 counter-screen | secreted NLuc enzyme, coelenterazine luminescence, Km conditions | shares compounds with PMP22 txn prim | Potency, µM (series often up to 57.5 µM), without a hit: at the top dose activity change, negative = inhibition, actives largely listed as inhibitors | AID 1508639 | 690 tested, 5% active; note: potency is the fitted concentration of half-maximal effect; % is set by controls: 0 for no effect and ±100 for the full control effect
# FLuc ctr PMP22: firefly luciferase enzyme inhibition artifact for PMP22 screen; Potency, µM (doses to about 57.5 µM), without a hit: top-dose activity, negative = inhibition, actives largely listed as inhibitors; shares compounds with PMP22 txn prim; purified P. pyralis FLuc, luminescence, 10 min; 690 tested, under 10 active; note: % of control where 0% means no effect
# Target sequence (P08659 whole entry, looked up): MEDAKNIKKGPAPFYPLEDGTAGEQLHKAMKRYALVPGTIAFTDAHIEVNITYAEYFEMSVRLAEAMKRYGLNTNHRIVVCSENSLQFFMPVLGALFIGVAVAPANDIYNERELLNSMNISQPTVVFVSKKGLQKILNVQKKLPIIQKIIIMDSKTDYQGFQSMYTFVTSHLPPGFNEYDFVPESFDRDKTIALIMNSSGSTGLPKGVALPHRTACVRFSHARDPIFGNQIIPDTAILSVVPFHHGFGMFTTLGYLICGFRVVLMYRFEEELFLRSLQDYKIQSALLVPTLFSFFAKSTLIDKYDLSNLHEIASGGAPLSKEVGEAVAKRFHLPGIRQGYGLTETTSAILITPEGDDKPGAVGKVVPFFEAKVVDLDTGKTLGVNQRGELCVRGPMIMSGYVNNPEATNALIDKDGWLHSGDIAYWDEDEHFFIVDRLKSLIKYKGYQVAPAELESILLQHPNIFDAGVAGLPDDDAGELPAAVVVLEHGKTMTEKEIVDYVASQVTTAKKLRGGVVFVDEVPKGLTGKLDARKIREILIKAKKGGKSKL
# S16 F2sN tox cnf: S16 Schwann cell cytotoxicity, confirmatory; Potency, µM (titrated, usually from 57.5 µM), for inactives: at the top dose activity change, negative = viability loss, most hits filed as cytotoxic; AID 1508641; shares compounds with PMP22 txn prim; 690 tested, 7% active; S16 Schwann cells viability, CellTiter-Glo ATP luminescence, 24 h; note: potency is the fitted concentration of half-maximal effect; % is set by controls: 0 for no effect and ±100 for the full control effect
# PMP22 txn cnf: PMP22 transcription modulation, confirmatory. 690 tested, 22% active. shares compounds with PMP22 txn prim. Potency, µM (titrated, usually from 57.5 µM), for the others: top-dose activity change, negative = inhibition, usual class: inhibitors. AID 1508646. S16 Schwann cells Pmp22-F2sN, dual luciferase, 24 h; active = clear falling dose curves in both reporters; inconclusive = both reporters move, but less clearly or upward; inactive = either reporter flat; the % is the FLuc reporter signal; note: potency is the fitted concentration of half-maximal effect
# PMP22 prot conf: rat PMP22 protein level modulation, confirmatory | S16 Schwann cells Pmp22-HiBiT, luminescence, 48 h | shares compounds with PMP22 txn prim | Potency, µM (series often up to 27.9 µM), without a hit: at the highest dose activity change, negative = inhibition, hits mostly inhibitors | 95 tested, under 10 active
# Target sequence (P25094 whole entry, looked up): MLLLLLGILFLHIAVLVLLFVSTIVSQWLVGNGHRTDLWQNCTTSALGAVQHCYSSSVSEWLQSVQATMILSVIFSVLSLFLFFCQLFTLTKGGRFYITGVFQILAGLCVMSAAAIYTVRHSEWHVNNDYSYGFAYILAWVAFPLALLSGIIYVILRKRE
# Starred values were filed as active, the others as inactive; i = inactive; ? = inconclusive; · = no result given; [ ] = remark or other dose. A selection: hits, their analogues and other compounds. The true share with any hit is near 3.6%. Unless noted, calls come from the whole dose curve; as a rule, active = well fitted curve in the direction sought with a large enough effect; inconclusive = small, poorly fitted or top-dose-only effect, or another doubt; inactive = no such curve, though single readings can be large; an effect the other way counts as inactive or inconclusive.
SMILES,PMP22 txn prim,pS6 MEF inh,OvCa metastasis,S16 F2sN tox,HTT-AS promoter,HTT prom inh,NLuc sat counter,NLuc Km counter,FLuc ctr PMP22,S16 F2sN tox cnf,PMP22 txn cnf,others
CCOCCCNC(=O)NC(C)c1c(-n2cccc2)sc2c1CCN(CC)C2 (configuration not stated),16µM*,1%,-3%,1%,-9%,-20%,-6%,0%,7%,-21%,14%,
CCc1ccc(CNC(=O)c2ccc3c(c2)c(C)c(C)n3Cc2ccccc2)cc1,-10%,4%,-2%,-6%,-35%,-28%,·,·,·,·,·,
CCN1C[C@H](C)n2c(c(O)c3c(=O)n(Cc4ccc(F)c(Cl)c4)nc(C(=O)NC)c32)C1=O,·,·,8%,·,18%,0%,·,·,·,·,·,
Cn1c(=O)c2c(nc(N3CCOCC3)n2Cc2ccccc2)n(C)c1=O,-7%,0%,i,11%,-2%,-5%,·,·,·,·,·,
Cc1ccc(NC(=O)N2CCc3cc(S(=O)(=O)N4CCC(C)CC4)ccc32)cc1F,8.9µM*,-2%,0%,6%,-9%,-18%,-5%,5%,-4%,?,15µM*,PMP22 prot conf=3%
CC1(C)C(N(O)C(=O)Nc2ccc(Cl)cc2)N(c2ccc(Cl)cc2)C(=O)N1CC(=O)NN=CC=Cc1ccc([N+](=O)[O-])o1 (configuration not stated),·,·,-8%,·,-32%,?,·,·,·,·,·,
COc1cccc(NC(=O)CSc2ncc3c(n2)-c2ccc(Cl)cc2N(C)S3(=O)=O)c1,2.5µM*,0%,6%,-7%,-13%,-22%,-6%,0%,-1%,-1%,?,
Cc1c(C(=O)NCc2cccc(Cl)c2)sc2nc[nH]c(=O)c12,?,-14%,6%,-4%,-19%,-12%,?,-18%,-1%,?,13%,
CCOC(=O)[C@@H](N)CCC(=O)N[C@@H](CSCc1ccccc1)C(=O)N[C@@H](C(=O)OCC)c1ccccc1,·,·,4%,·,-18%,-22%,·,·,·,·,·,
COc1ccc(NC(=O)c2ccc3c(=O)n4nc(Nc5cccc(Cl)c5C)sc4nc3c2)cc1,?,-6%,1%,?,-1%,-1%,·,·,·,·,·,
O=C(COc1ccc(F)cc1)Nc1ccc2nc(SCC(=O)N3CCc4ccccc43)sc2c1,3µM*,-1%,4%,13%,-12%,-10%,?,-11%,-1%,-20%,?,
Cc1ccc(C)c(NC(=O)Cn2c(=O)n(Cc3ccccc3)c(=O)c3oc4ccccc4c32)c1,19µM*,-2%,11%,0%,-8%,-12%,-12%,-1%,-12%,?,?,PMP22 prot conf=?
CC1CCN(c2nc3ccc(C(=O)NCc4ccc(Cl)cc4)cc3s2)CC1,10%,-3%,i,-7%,-79%,0.25µM*,·,·,·,·,·,
Fc1ccc(N2CCN(c3ncnc4c3nc3n4CCCCC3)CC2)cc1,?,4%,i,1%,-44%,2.8µM*,·,·,·,·,·,
CN1CCC[C@H]1CCO[C@](C)(c1ccccc1)c1ccc(Cl)cc1,·,·,3%,·,-16%,12%,·,·,·,·,·,
Cc1ccc(-c2c3c(=O)n(C)c(=O)n(C)c3c3c(-c4cccc(C)c4)nc4ccccc4n23)cc1,0%,-7%,-4%,-1%,9%[11.5 µM],-10%[11.5 µM],·,·,·,·,·,
CC(C)NC(=O)Nc1ccc2c(c1)N(C)C(=O)c1ccccc1S2,-17%,?,2%,-25%,-4%,0%,·,·,·,·,·,
COC(=O)c1ccc(NC(=O)CSc2nc(=O)n(Cc3ccco3)c3c2CCC3)cc1,8.3µM*,-8%,-6%,-11%,-29%,0%,?,?,-14%,-1%,-44%,
O=C(C=Cc1c(C(=O)O)[nH]c2cc(Cl)cc(Cl)c12)Nc1ccccc1,·,·,-17%,·,-15%,3%,·,·,·,·,·,
CC(C)OCCCNC(=O)CSc1c2c(nc3ccc(Cl)cc13)CCCC2,12µM*,-10%,?,?,-85%,?,-10%,5%,2%,?,19µM*,
COc1ccc(Cn2c(SCC(N)=O)nc3c(sc4ccccc43)c2=O)cc1,12µM*,-6%,i,?,8%,10%,-6%,-2%,10%,27µM*,?,
COC(=O)c1c(-c2ccc(Cl)cc2)noc1N1CCN(c2ccccc2OC)CC1,8.9µM*,9%,?,?,-34%,?,-5%,-3%,-7%,30%,19µM*,PMP22 prot conf=28%
COc1ccccc1Nc1nn2c(=O)c3ccc(C(=O)Nc4ccc(F)cc4)cc3nc2s1,3µM*,-19%,7%,21%,-5%,-2%,-3%,4%,-17%,14µM*,5.8µM*,PMP22 prot conf=?

# Screening results as filed in PubChem BioAssay.
